Measured values: the OligoGym collection

target: FIZ1; assay: pooled miR-30 sensor sort-seq; sequence = guide strand; conditions: shRNA
Note: reference of the scale not given here.

Row | Sequence | sensor-assay potency score (higher = more potent)
1 | AACAGCTTCTCGCACTCGGAGC | -1.76
2 | TAGATCAGTCCATTCTACTGGG | 0.523
3 | TGGTACAGGGTGTCTTCCGAGG | -1.47
4 | TGAGCGGAACAGCTTCTCGCAC | -1.25
5 | TTGAGGTAGCACTCGTGGCGGA | -0.466
6 | TTTCTCACCAGTGTGGACGACC | -0.391
7 | TTCTCGCACTCGGAGCAGCCGA | -1.7
8 | TTGAAGTCGCGCTCGCAGCGCG | -0.792
9 | TGGTTGGCTAGGTTGAAGCTGT | -0.915
10 | TGAAGCTGTGCTTGAAACCCTT | -0.439
11 | TTGAAGGGCTTCACGTCGGTGT | 0.144

target: FKBP10; assay: as above; conditions: shRNA

Row | Sequence | sensor-assay potency score (higher = more potent)
12 | TAGCTTGAATCAAACTTCTTGC | 0.0257
13 | TATGGTTTTCTCAGGGTCCTGC | 0.0683
14 | TTCCTTGTTCCACACATCCAGC | -1.14
15 | ATAGCTTGAATCAAACTTCTTG | 0.371
16 | TTGATCAGCCAACCAGAGCCGA | -0.877
17 | TCGTCGACTGTGATCTTGCCGT | -0.799
18 | TAGCTGGACAGCGTCCTTCGGG | -1.26
19 | TCAAACAGCAGCACAGCACTGC | 0.521
20 | TTGAATCAAACTTCTTGCCATC | -0.96
21 | TAATCTTCCTTCTCTCTCCAGG | -0.239
22 | TTGAAGATTAGCACGGCAGAGC | -0.871
23 | TAGCTGGTGTCGAAGAAGGTGC | -0.841

target: FKBPL; assay: as above; conditions: shRNA

Row | Sequence | sensor-assay potency score (higher = more potent)
24 | TTCGGTAGGAGGGTCTCGGGGC | -0.399
25 | TGACACATGGACTCCAAGCATT | -1.29
26 | TTGGCATGAAGGACAGTTCGTT | 0.00211
27 | TAGTTAGCTCTGTCCAGCCCTC | -1.24
28 | TCTATCGCCAGCACCTTCTTGA | 0.068
29 | ATGAAGGACAGTTCGTTCTGGA | 0.322
30 | TTTCGGTAGGAGGGTCTCGGGG | -1.79
31 | TAATCTGAATAACTGAATCAAG | -1.19
32 | TTCCTTCTCGCTAGTCTCCAGC | -1.31
33 | TTCCTCACCTTGACACATGGAC | -0.29
34 | ATCTTCTTGACAAAGCTCCCAT | -0.554
35 | TTGAGTATGCTCTAGAATTTGG | -0.551

target: FKTN; assay: as above; conditions: shRNA

Row | Sequence | sensor-assay potency score (higher = more potent)
36 | TATCAGATTTGTAATCTTGTAT | 0.319
37 | TTTAAGTCTCAAGTGGCCGTGC | 0.148
38 | TTGCATTGTCGATACCATCCTA | -0.0659
39 | TTTCCTGTCAATGTGTTCTTTA | -0.407
40 | TTAACTGCACGCCACTGTGTGC | -1.27
